Assay results published in the supplement of paper PMC7765376.
The full ranking holds about 1,500 compounds; the median of “Excess HSA synergy score (sum over dose matrix of excess over highest single agent)” is about 43, and the lowest 2% start at about -900. The full list was thinned out, with the lowest values kept by preference.

What follows are compounds tested on PEO-1 (assay: Excess HSA synergy score (sum over dose matrix of excess over highest single agent) (score (summed % response)); higher = less synergy / more antagonism (negative = synergy)). Conditions: 72 h; read-out: viability/apoptosis luminescence (CellTiter-Glo or Caspase3-Glo / not stated per table); matrix design: 6x6, 5-fold dilutions (primary screen).
`O=C(CO)N1CCC(c2n[nH]c(-c3ccc(Cl)cc3)c2-c2ccncn2)CC1` + CC[C@H](NC(=O)[C@H](C)NC)C(=O)N1C[C@@H](O)C[C@H]1Cc1c(-c2[nH]c3cc(F)ccc3c2C[C@@H]2C[C@H](O)CN2C(=O)[C@H](CC)NC(=O)[C@H](C)NC)[nH]c2cc(F)ccc12 [Birinapant] was tested, and the “Excess HSA synergy score” value was 244.
For `Cc1ccc(/C=N/NC(=O)c2ccccc2Oc2ccccc2)o1` + CC[C@H](NC(=O)[C@H](C)NC)C(=O)N1C[C@@H](O)C[C@H]1Cc1c(-c2[nH]c3cc(F)ccc3c2C[C@@H]2C[C@H](O)CN2C(=O)[C@H](CC)NC(=O)[C@H](C)NC)[nH]c2cc(F)ccc12 [Birinapant], the “Excess HSA synergy score” value was 277.
In the case of `CN1CCN(c2nc(C3=C(c4c[nH]c5ccccc45)C(=O)NC3=O)c3ccccc3n2)CC1` [Sotrastaurin] + CC[C@H](NC(=O)[C@H](C)NC)C(=O)N1C[C@@H](O)C[C@H]1Cc1c(-c2[nH]c3cc(F)ccc3c2C[C@@H]2C[C@H](O)CN2C(=O)[C@H](CC)NC(=O)[C@H](C)NC)[nH]c2cc(F)ccc12 [Birinapant], the “Excess HSA synergy score” value is reported as 84.5.
For `CC(=O)C1=C(O)C=C2Oc3c(C(C)=O)c(O)c(C)c(O)c3C2(C)C1=O` (single isomer, unassigned; (+)) [(+)-Usniacin] + CC[C@H](NC(=O)[C@H](C)NC)C(=O)N1C[C@@H](O)C[C@H]1Cc1c(-c2[nH]c3cc(F)ccc3c2C[C@@H]2C[C@H](O)CN2C(=O)[C@H](CC)NC(=O)[C@H](C)NC)[nH]c2cc(F)ccc12 [Birinapant], the “Excess HSA synergy score” value was -123.
In the case of `C=CC(=O)Nc1cc2c(Nc3ccc(F)c(Cl)c3)ncnc2cc1C#CC(C)(C)N1CCN(C)CC1` + CC[C@H](NC(=O)[C@H](C)NC)C(=O)N1C[C@@H](O)C[C@H]1Cc1c(-c2[nH]c3cc(F)ccc3c2C[C@@H]2C[C@H](O)CN2C(=O)[C@H](CC)NC(=O)[C@H](C)NC)[nH]c2cc(F)ccc12 [Birinapant], the “Excess HSA synergy score” value is reported as 44.3.
In the case of `O=C(NNC(=O)c1ccc(CNS(=O)(=O)c2ccc(F)c(Cl)c2)cc1)c1ccccc1` + CC[C@H](NC(=O)[C@H](C)NC)C(=O)N1C[C@@H](O)C[C@H]1Cc1c(-c2[nH]c3cc(F)ccc3c2C[C@@H]2C[C@H](O)CN2C(=O)[C@H](CC)NC(=O)[C@H](C)NC)[nH]c2cc(F)ccc12 [Birinapant], the “Excess HSA synergy score” value is reported as 144.
With `CC(C)(OCc1nn(Cc2ccccc2)c2ccccc12)C(=O)O` [Bindarit] + CC[C@H](NC(=O)[C@H](C)NC)C(=O)N1C[C@@H](O)C[C@H]1Cc1c(-c2[nH]c3cc(F)ccc3c2C[C@@H]2C[C@H](O)CN2C(=O)[C@H](CC)NC(=O)[C@H](C)NC)[nH]c2cc(F)ccc12 [Birinapant] the “Excess HSA synergy score” value was -236.
`CC(C)c1cc(C(C)C)c(CC(=O)NS(=O)(=O)Oc2c(C(C)C)cccc2C(C)C)c(C(C)C)c1` [Avasimibe] + CC[C@H](NC(=O)[C@H](C)NC)C(=O)N1C[C@@H](O)C[C@H]1Cc1c(-c2[nH]c3cc(F)ccc3c2C[C@@H]2C[C@H](O)CN2C(=O)[C@H](CC)NC(=O)[C@H](C)NC)[nH]c2cc(F)ccc12 [Birinapant] was tested, and the “Excess HSA synergy score” value was 95.2.
With `CCOc1cc(C(=O)Nc2ccc(Cl)c(-c3nc4ccccc4[nH]3)c2)cc(OCC)c1OCC` + CC[C@H](NC(=O)[C@H](C)NC)C(=O)N1C[C@@H](O)C[C@H]1Cc1c(-c2[nH]c3cc(F)ccc3c2C[C@@H]2C[C@H](O)CN2C(=O)[C@H](CC)NC(=O)[C@H](C)NC)[nH]c2cc(F)ccc12 [Birinapant] the “Excess HSA synergy score” value was 142.
In the case of `CC(C)(C)c1cc(C(C)(C)C)c(NC(=O)c2c[nH]c3ccccc3c2=O)cc1O` [Ivacaftor] + CC[C@H](NC(=O)[C@H](C)NC)C(=O)N1C[C@@H](O)C[C@H]1Cc1c(-c2[nH]c3cc(F)ccc3c2C[C@@H]2C[C@H](O)CN2C(=O)[C@H](CC)NC(=O)[C@H](C)NC)[nH]c2cc(F)ccc12 [Birinapant], the “Excess HSA synergy score” value is reported as 116.
With `CCNC(=O)Nc1ccc(-c2nc3c(c(N4CCOC[C@@H]4C)n2)CCN(C2COC2)C3)cc1` + CC[C@H](NC(=O)[C@H](C)NC)C(=O)N1C[C@@H](O)C[C@H]1Cc1c(-c2[nH]c3cc(F)ccc3c2C[C@@H]2C[C@H](O)CN2C(=O)[C@H](CC)NC(=O)[C@H](C)NC)[nH]c2cc(F)ccc12 [Birinapant] the “Excess HSA synergy score” value was -44.2.
For `Cc1noc(-c2ccc(CSCCC(=O)O)cc2)c1NC(=O)OC(C)c1ccccc1Cl` (stereo not given) + CC[C@H](NC(=O)[C@H](C)NC)C(=O)N1C[C@@H](O)C[C@H]1Cc1c(-c2[nH]c3cc(F)ccc3c2C[C@@H]2C[C@H](O)CN2C(=O)[C@H](CC)NC(=O)[C@H](C)NC)[nH]c2cc(F)ccc12 [Birinapant], the “Excess HSA synergy score” value was 351.
`C[C@@H]1CN(Cc2ccc(F)cc2)[C@@H](C)CN1C(=O)c1cc2c(C(=O)C(=O)N(C)C)cn(C)c2cc1Cl` [Talmapimod] + CC[C@H](NC(=O)[C@H](C)NC)C(=O)N1C[C@@H](O)C[C@H]1Cc1c(-c2[nH]c3cc(F)ccc3c2C[C@@H]2C[C@H](O)CN2C(=O)[C@H](CC)NC(=O)[C@H](C)NC)[nH]c2cc(F)ccc12 [Birinapant] was tested, and the “Excess HSA synergy score” value was 190.
In the case of `C=C(C)[C@@H]1CC[C@]2(C)CC[C@]3(C)[C@H](CC[C@@H]4[C@@]5(C)CC[C@H](O)C(C)(C)[C@@H]5CC[C@]43C)[C@@H]12` [Lupeol] + CC[C@H](NC(=O)[C@H](C)NC)C(=O)N1C[C@@H](O)C[C@H]1Cc1c(-c2[nH]c3cc(F)ccc3c2C[C@@H]2C[C@H](O)CN2C(=O)[C@H](CC)NC(=O)[C@H](C)NC)[nH]c2cc(F)ccc12 [Birinapant], the “Excess HSA synergy score” value is reported as -39.9.
For `CO[C@H]1C(=O)[C@]2(C)[C@@H](OC)C[C@H]3OC[C@@]3(OC(C)=O)[C@H]2[C@H](OC(=O)c2ccccc2)[C@]2(O)C[C@H](OC(=O)[C@H](O)[C@@H](NC(=O)OC(C)(C)C)c3ccccc3)C(C)=C1C2(C)C` [Cabazitaxel] + CC[C@H](NC(=O)[C@H](C)NC)C(=O)N1C[C@@H](O)C[C@H]1Cc1c(-c2[nH]c3cc(F)ccc3c2C[C@@H]2C[C@H](O)CN2C(=O)[C@H](CC)NC(=O)[C@H](C)NC)[nH]c2cc(F)ccc12 [Birinapant], the “Excess HSA synergy score” value was -61.8.
